# From PubChem BioAssay (NCATS)
# Values without a mark were called inactive. Results filed as inconclusive are left out. A call without a number means that no potency is given here. Calls of active or inactive are those of the source. Calls come from the whole dose curve; as a rule, active = well fitted curve in the direction sought with a large enough effect; inconclusive = small, poorly fitted or top-dose-only effect, or another doubt; inactive = no such curve, though single readings can be large; an effect the other way counts as inactive or inconclusive.
# Key:
# [1] = molecular target: Glutathione peroxidase 1 (Homo sapiens) (UniProt P07203); assay: Primary qHTS Assay for Inhibitors of Recombinant Selenoprotein Glutathione Peroxidase 1 (GPX1) (AID 1845191); note: nearly all actives have a fitted effect of over 65% in size
# Chain of Glutathione peroxidase 1 (Homo sapiens) (P07203 whole entry, looked up): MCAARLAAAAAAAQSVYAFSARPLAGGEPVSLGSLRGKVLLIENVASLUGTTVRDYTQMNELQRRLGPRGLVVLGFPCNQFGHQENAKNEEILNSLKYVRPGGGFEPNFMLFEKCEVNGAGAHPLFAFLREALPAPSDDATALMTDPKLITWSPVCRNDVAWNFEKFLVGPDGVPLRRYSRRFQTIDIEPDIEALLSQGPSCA
# In short: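 GR-coupled assay: compounds preincubated 30 min at room temperature with GPX1, then reaction started with CHP; final 10 nM GPX1, 1 mM GSH, 0.5 mM CHP, 0.5 mM NADPH, 100 nM GR, 0.01% BSA, pH 7.5 Tris buffer. NADPH fluorescence (340/450 nm) read at 0 and 15 min.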
# [2] = molecular target: Phospholipid hydroperoxide glutathione peroxidase GPX4 (Homo sapiens) (UniProt P36969); assay: Primary qHTS Assay for Inhibitors of Recombinant Selenoprotein Glutathione Peroxidase 4 (GPX4) (AID 1845192); note: nearly all actives have a fitted effect of over 65% in size; for activity change, negative = inhibition: series mostly up to about 50 µM
# Chain of Phospholipid hydroperoxide glutathione peroxidase GPX4 (Homo sapiens) (P36969 whole entry, looked up): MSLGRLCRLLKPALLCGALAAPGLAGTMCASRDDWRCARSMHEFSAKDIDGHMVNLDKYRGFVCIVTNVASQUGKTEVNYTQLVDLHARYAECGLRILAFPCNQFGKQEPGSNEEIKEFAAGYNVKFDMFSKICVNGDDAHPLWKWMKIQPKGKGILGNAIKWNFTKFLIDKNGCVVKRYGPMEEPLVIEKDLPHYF
# In short: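 GR-coupled assay: recombinant GPX4 preincubated 30 min with compound at room temperature; final 200 nM GPX4, 1 mM GSH, 0.5 mM cumene hydroperoxide, 0.5 mM NADPH, 100 nM GR, 0.01% BSA, pH 7.5 Tris. NADPH fluorescence (340/450 nm) read at 0 and 15 min.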
# [3] = molecular target: Luciferin 4-monooxygenase (Photinus pyralis) (UniProt P08659); assay: Primary firefly luciferase (FLuc) qHTS assay for identification of artifact compounds. (AID 1845220); note: nearly all actives have a fitted effect of over 60% in size; for activity change, negative = inhibition: series mostly up to about 54 µM
# In short: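 Titrated compounds were incubated 15 min at RT, protected from light, with luciferin and ATP at 10 uM; reaction started with 10 nM FLuc, luminescence imaged at 5 min, and concentration-response fitted by Hill equation.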
# [4] = Primary fluorescence-based thiol-reactive (MSTI) qHTS assay for identification of artifact compounds. (AID 1845221);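 note: series mostly up to about 54 µM; thiol-reactive compounds lower the probe fluorescence signal; nearly all actives have a fitted effect of over 65% in size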
# In short: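 Reactivity toward the thiol probe MSTI (4 uM) is scored by fluorescence at Ex/Em 525/598 nm after 1 h at room temperature. Acetyl-MSTI and MSTI define the activity scale.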
# [5] = test system: Nanoluciferase (engineered Oplophorus gracilirostris luciferase); assay: Primary Nanoluciferase (NLuc) qHTS assay for identification of artifact compounds. (AID 1845222);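 note: NLuc secreted into diluted conditioned medium of S16 cells; series mostly up to about 54 µM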
# In short: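 qHTS format, against NLuc in S16 cell-conditioned medium. Nano-Glo substrate 1:100 was added after 15 min at room temperature. Luminescence was taken after a further 5 min.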
# [6] = Primary redox qHTS assay for identification of artifact compounds. (AID 1845223); note: potency is the fitted concentration of half-maximal effect
# In short: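 Amplex Red (25 uM) and HRP (250 mU/mL) in HBSS, with compounds for 15 min, then 250 uM DTT for 30 min, room temperature, dark. Fluorescence 525/598 nm read; normalized to DMSO and 10 uM DA3003; Hill fit.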
smiles,measurement,setting,value
C[C@@H]1CC[C@]2(C(=O)O)CC[C@]3(C)C(=CCC4[C@@]5(C)C[C@@H](O)[C@@H](O)C(C)(C)C5CC[C@]43C)C2[C@]1(C)O (stereo partly specified),Potency,[1],inactive
same,Potency,[2],inactive
same,Potency,[3],inactive
same,Potency,[4],inactive
same,Potency,[5],inactive
same,Potency,[6],inactive
O=C(NC/C=C/CN1CCN(c2cccc(Cl)c2Cl)CC1)c1ccc(-c2ccccn2)cc1,Potency,[1],inactive
same,Potency,[2],inactive
same,Potency,[3],inactive
same,Potency,[4],inactive
same,Potency,[5],inactive
same,Potency,[6],inactive
CC1OC(O[C@@H]2[C@@H](O)[C@H](OC(=O)[C@]34CCC(C)(C)C[C@H]3C3=CCC5[C@@]6(C)CC[C@H](O[C@@H]7O[C@H](C(=O)O)[C@@H](O)[C@H](O[C@@H]8OC[C@@H](O)[C@H](O)[C@H]8O)[C@H]7O[C@@H]7O[C@H](CO)[C@H](O)[C@H](O)[C@H]7O)[C@@](C)(C=O)C6CC[C@@]5(C)[C@]3(C)C[C@H]4O)O[C@H](C)[C@@H]2OC2OC(C)C(OC3OCC(O)C(O)C3O)C(O)C2O)C(O)C(O)C1O (stereo partly specified),Potency,[1],inactive
same,Potency,[2],inactive
same,"activity change, negative = inhibition",[3],1.64% [at 11.6 µM]
same,"activity change, negative = thiol reactive",[4],288% [at 11.5 µM]
same,"activity, negative = inhibition",[5],2.13% [at 11.6 µM]
same,redox activity (% of DA3003),[6],19.3% [at 11.5 µM]
CC(=O)O[C@H]1C[C@@H](O)C(C)(C)C2C[C@@H](OC(C)=O)[C@]3(C)C(CC[C@@]4(C)[C@H](c5ccoc5)OC(=O)[C@H]5O[C@]543)[C@]21C (stereo partly specified),Potency,[1],inactive
same,Potency,[2],inactive
same,Potency,[3],inactive
same,Potency,[4],inactive
same,Potency,[5],inactive
same,Potency,[6],inactive
CC[C@H](C)[C@H](NC(=O)[C@H](Cc1ccc(O)cc1)NC(=O)[C@@H](N)C(C)C)C(=O)N[C@@H](Cc1cnc[nH]1)C(=O)N1CCC[C@H]1C(=O)N[C@@H](Cc1ccccc1)C(=O)O,outcome,[1],inactive [at 4.49 µM]
same,"activity change, negative = inhibition",[2],4.63% [at 4.52 µM]
same,outcome,[3],inactive [at 6.45 µM]
same,"activity change, negative = thiol reactive",[4],19.3% [at 6.41 µM]
same,"activity, negative = inhibition",[5],2.76% [at 6.45 µM]
same,redox activity (% of DA3003),[6],-2.99% [at 6.41 µM]
COC(=O)/C=C/c1ccc(O[C@@H]2O[C@H](CO)[C@@H](O)[C@H](O)[C@H]2O)cc1,Potency,[1],inactive
same,Potency,[2],inactive
same,Potency,[3],inactive
same,Potency,[4],inactive
same,Potency,[5],inactive
same,Potency,[6],inactive
C/C(=C/CO)CC[C@H]1[C@]2(C)C[C@H](O)CC(C)(C)[C@H]2CC[C@]1(C)O,Potency,[1],inactive
same,Potency,[2],inactive
same,Potency,[3],inactive
same,Potency,[4],inactive
same,Potency,[5],inactive
same,Potency,[6],inactive
COc1ccc(CCC(=O)O)c(O[C@@H]2O[C@H](CO)[C@@H](O)[C@H](O)[C@H]2O)c1,Potency,[1],inactive
same,Potency,[2],inactive
same,Potency,[3],inactive
same,Potency,[4],inactive
same,Potency,[5],inactive
same,Potency,[6],inactive
COc1ccnc(CCc2nc3ncccc3[nH]2)c1,Potency,[1],inactive
same,Potency,[2],inactive
same,Potency,[3],inactive
same,Potency,[4],inactive
same,Potency,[5],inactive
same,Potency,[6],inactive
C[C@@H]1CC[C@]2(C(=O)O)CC[C@]3(C)C(=CCC4[C@@]5(C)C[C@@H](O)[C@H](O)[C@@](C)(CO)C5CC[C@]43C)C2[C@H]1C (stereo partly specified),Potency,[1],inactive
same,Potency,[2],inactive
same,Potency,[3],inactive
same,Potency,[4],inactive
same,Potency,[5],inactive
same,Potency,[6],inactive
CC1(C)COC(=O)[C@@H]1O[C@@H]1O[C@H](CO)[C@@H](O)[C@H](O)[C@H]1O,Potency,[1],inactive
same,Potency,[2],inactive
same,Potency,[3],inactive
same,Potency,[4],inactive
same,Potency,[5],inactive
same,Potency,[6],inactive
O=C(O)c1ccc(NC(=O)[C@H](CC2CCCC2)n2cnc(C(F)(F)F)c2)nc1,Potency,[1],inactive
same,Potency,[2],inactive
same,Potency,[3],inactive
same,Potency,[4],inactive
same,Potency,[5],inactive
same,Potency,[6],inactive
c1cc(-c2cc(C3CCNCC3)[nH]n2)ccn1,Potency,[1],inactive
same,Potency,[2],inactive
same,Potency,[3],inactive
same,Potency,[4],inactive
same,Potency,[5],inactive
same,Potency,[6],inactive
C[C@@H]1O[C@@H](O[C@@H]2[C@@H](O)[C@H](O[C@H]3[C@H](O[C@H]4CC[C@@]5(C)C(CC[C@]6(C)C5CC=C5[C@@H]7CC(C)(C)CC[C@]7(C(=O)O[C@@H]7O[C@H](CO)[C@@H](O)[C@H](O)[C@H]7O)CC[C@]56C)C4(C)C)O[C@H](C(=O)O)[C@@H](O)[C@@H]3O)OC[C@H]2O)[C@H](O)[C@H](O)[C@H]1O (stereo partly specified),Potency,[1],inactive
same,Potency,[2],inactive
same,outcome,[3],inactive [at 11.6 µM]
same,"activity change, negative = thiol reactive",[4],351% [at 11.5 µM]
same,"activity, negative = inhibition",[5],2.29% [at 11.6 µM]
same,redox activity (% of DA3003),[6],-4.9% [at 11.5 µM]
CC(NC(=O)c1ccccc1N)C(=O)O (stereo unspecified),Potency,[1],inactive
same,Potency,[2],inactive
same,Potency,[3],inactive
same,Potency,[4],inactive
same,Potency,[5],inactive
same,Potency,[6],inactive
CC(C)(O)[C@@H]1CC[C@]2(CO)[C@@H](O)CC[C@](C)(O)[C@H]2[C@@H]1O[C@@H]1O[C@H](CO)[C@@H](O)[C@H](O)[C@H]1O,Potency,[1],inactive
same,Potency,[2],inactive
same,Potency,[3],inactive
same,Potency,[4],inactive
same,Potency,[5],inactive
same,Potency,[6],inactive
CC(CNS(=O)(=O)C(C)C)c1ccc(-c2ccc(C#N)cc2)cc1 (stereo unspecified),Potency,[1],inactive
same,Potency,[2],inactive
same,Potency,[3],inactive
same,Potency,[4],inactive
same,Potency,[5],inactive
same,Potency,[6],inactive
CC(=O)OCC(Cc1ccccc1)NC(=O)C(Cc1ccccc1)NC(=O)c1ccccc1 (stereo unspecified),Potency,[1],inactive
same,Potency,[2],inactive
same,Potency,[3],inactive
same,Potency,[4],inactive
same,Potency,[5],inactive
same,Potency,[6],inactive
CC1=CC(=O)C2C(C)(C)CCC[C@]2(C)[C@H]1CC[C@H](C)CC(=O)O (stereo partly specified),Potency,[1],inactive
same,Potency,[2],inactive
same,Potency,[3],inactive
same,Potency,[4],inactive
same,Potency,[5],inactive
same,Potency,[6],inactive
CCCc1[nH]nc2c1C(c1cc(Cl)cc(Cl)c1O)C(C#N)=C(N)O2 (stereo unspecified),Potency,[1],inactive
same,Potency,[2],inactive
same,Potency,[3],inactive
same,Potency,[4],inactive
same,Potency,[5],inactive
same,Potency,[6],11.9 µM (active)
OC[C@@]1(O)CO[C@@H](OC[C@H]2O[C@@H](OCc3ccccc3)[C@H](O)[C@@H](O)[C@@H]2O)[C@@H]1O,Potency,[1],inactive
same,Potency,[2],inactive
same,Potency,[3],inactive
same,Potency,[4],inactive
same,Potency,[5],inactive
same,Potency,[6],inactive
